Data as given in PubChem BioAssay.
Where “and” joins values, the source holds several entries; their conditions need not be identical. Identical values can stand only once. Calls of active or inactive are those of the source.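 The calls were made as follows, unless noted: active = thallium flux through the channel raised or lowered by more than 3 SD from vehicle-only wells, actives on both sides; inactive = the rest.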

Columns and labels:
[1] = P. berghei load reduction in hepatocytes – cell-based, HepG2, luciferase luminescence, HepG2 viability, primary screen (AID 624349; in the data active = parasite load remaining mostly below about 12%, no sharp cut-off; inactive = mostly above about 10%;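 also: 100% = mean of DMSO negative control wells on the same plate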); conditions: P. berghei liver stage in HepG2, luciferase luminescence, concentration not given here; parasite load remaining: stronger effect = lower value; viability: measured here: HepG2 viability without parasites
[2] = signal quenchers or enhancers, Cy5 substrate/SSB – biochemical, NIH Clinical Collection, E. coli SSB, artefact control for HCV NS3 helicase inhibitor project (AID 743268; call rule not given here); conditions: Cy5-oligo bound E. coli SSB, fluorescence interference
[3] = system: Hepatitis C virus NS3 helicase; assay: blockers of NS3h binding to DNA – biochemical, fluorescence polarization, NIH Clinical Collection, primary screen (AID 743270; call rule not given here); conditions: NS3 helicase binding to Cy5-dT15 DNA, stronger effect = higher value, concentration not given here
[4] = target: Single-stranded DNA-binding protein (Escherichia coli (strain K12)) (UniProt P0AGE0); assay: SSB-ssDNA binding inhibitors – biochemical, fluorescence polarization, NIH Clinical Collection, counter-screen for HCV NS3 helicase inhibitor project (AID 743271; in the data active = inhibition above about 28%); conditions: E. coli SSB-DNA binding, stronger effect = higher value, concentration not given here
[5] = compounds distorting NS3 helicase fluorescence signal – biochemical, NIH Clinical Collection, artefact control for HCV NS3 helicase inhibitor project (AID 743272; call rule not given here;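 also: HCV NS3 helicase with a Cy5 labelled single stranded DNA probe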); conditions: fluorescence interference counterscreen, HCV NS3 helicase assay; stronger effect = lower value
[6] = viability loss with induced miR-34 in A549 – imaging, A549 dox-inducible miR-34, nuclei and caspase counts, primary screen (AID 1347080;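 active = compounds whose cell count with miR-34 switched on is under 0.7 times the count with it off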); conditions: A549 miR-34 inducible, Hoechst nuclei count, 48 h
[7] = galactose survival enhancers in mitochondrial complex I cybrids – cell-based, galactose medium, ATP luminescence, primary screen (AID 1645843;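 active = z-score of at least 1.8 in each of two replicates, scored against plate mean and spread of sample wells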;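 also: positive z means more ATP and so rescue of galactose-driven cybrid death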); conditions: complex I mutant cybrid cells, 72 h, stronger effect = higher value
F380Y = assay: BK channel mutant inhibitors and activators – cell-based, U2OS BacMam, thallium flux, beta subunits, selectivity assay, profiling panel (AID 1259406); conditions: U2OS BacMam BK variants, at 30 µM;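 also: initial slope of Thallos dye fluorescence rise after thallium is added; log ratio against the mean of 0.3% DMSO vehicle wells on the same plate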
F380Y/beta1 = assay: as above; conditions: U2OS BacMam BK variants, at 30 µM
F380Y/beta2Delta = assay: as above; conditions: U2OS BacMam BK variants, at 30 µM
F380Y/beta4 = assay: as above; conditions: U2OS BacMam BK variants, at 30 µM
[8] = target: Calcium-activated potassium channel subunit alpha-1 (Homo sapiens) + Leucine-rich repeat-containing protein 26 (Homo sapiens) (UniProt Q12791+Q2I0M4); assay: as above; conditions: U2OS BacMam BK variants, F380Y/Slo1WT/gamma1, at 30 µM
R275C = assay: as above; conditions: U2OS BacMam BK variants, at 30 µM
R275C/beta1 = assay: as above; conditions: U2OS BacMam BK variants, at 30 µM
R275C/beta2Delta = assay: as above; conditions: U2OS BacMam BK variants, at 30 µM
R275C/beta4 = assay: as above; conditions: U2OS BacMam BK variants, at 30 µM
R275C/Slo1WT/beta2 = assay: as above; conditions: U2OS BacMam BK variants, at 30 µM
[9] = system: Neuropilin-2 / VEGF-C interaction (human); assay: small molecules blocking Neuropilin-2/VEGF-C interaction – biochemical, microplate binding format, z-score (AID 743281; call rule not given here); conditions: microplate NRP2/VEGF-C binding assay; stronger effect = lower value
[10] = modulation of C. elegans fzo-1 (AID 1259413; call rule not given here;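 also: fzo-1 mutant C. elegans worms in liquid wells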); conditions: C. elegans fzo-1 modulator screen, mean read-out; stronger effect = higher value
[11] = EMT-state selective cytotoxicity in co-culture – imaging, PC-3E GFP, TEM4-18 mCherry, primary screen (AID 1345086;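 active = compounds killing one labelled cell type while sparing the other, by normalised counts and ratio limits, not self-fluorescent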;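 also: cells exposed to compound for 72 h before imaging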;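 as to red/green cell ratio (normalised): normalised mesenchymal count divided by normalised epithelial count so high means epithelial killing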); conditions: PC-3E GFP / TEM4-18 mCherry co-culture, imaging cell counts, at 1 µM
[12] = MELAS cybrid and Rieske KO viability enhancers – cell-based, MELAS cybrids, Rieske KO mouse fibroblasts, CellTiter-Glo, primary screen (AID 1508586;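 active = mean z-score across replicates of 1.96 or higher in either the MELAS or the Rieske mutant cell line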;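 also: z relative to plate mean and SD of compound and empty wells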); conditions: low glucose
[13] = target: NAD(+) hydrolase SARM1 (Homo sapiens) (UniProt Q6SZW1); assay: blocking NAD cleavage by SARM1 SAM-TIR – cell lysate, NAD-Glo luminescence (AID 1508614;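 active = compound whose remaining NAD level is above about 45 nM, limit read from the data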;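 also: higher remaining NAD means stronger inhibition of SARM1 NADase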); conditions: SAM-TIR HEK293T lysate NADase, at 1 µM, stronger effect = higher value
[14] = system: Aerobactin synthetase IucA (Klebsiella pneumoniae); assay: inhibition of K. pneumoniae IucA enzyme – biochemical, Tocris library, absorbance (AID 1345561; call rule not given here;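 also: 100% = enzyme without compound and 0% = no enzyme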); conditions: purified IucA enzyme assay, absorbance (OD) read-out; stronger effect = lower value;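 tested at 8 µM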
[15] = compounds altering circadian rhythm period length – cell-based, LOPAC library, luminescence reporter (AID 2774; call rule not given here;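 also: values are relative to mean of DMSO wells on each plate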); conditions: circadian reporter cells, at 7 µM, actives lie on both sides
[16] = measured here: relative caspase fold change +Dox/-Dox
[17] = measured here: total cells with miR-34 induction, stronger effect = lower value
[18] = measured here: total cells without miR-34 induction
[19] = MELAS cybrid survival, CellTiter-Glo 48 h, stronger effect = higher value
[20] = Rieske KO mouse fibroblast survival, CellTiter-Glo 72 h
[21] = stronger effect = lower value, cell number ratio, induced over uninduced

Sequence of Calcium-activated potassium channel subunit alpha-1 (Homo sapiens) + Leucine-rich repeat-containing protein 26 (Homo sapiens) (Q2I0M4 whole entry, looked up, one chain of several): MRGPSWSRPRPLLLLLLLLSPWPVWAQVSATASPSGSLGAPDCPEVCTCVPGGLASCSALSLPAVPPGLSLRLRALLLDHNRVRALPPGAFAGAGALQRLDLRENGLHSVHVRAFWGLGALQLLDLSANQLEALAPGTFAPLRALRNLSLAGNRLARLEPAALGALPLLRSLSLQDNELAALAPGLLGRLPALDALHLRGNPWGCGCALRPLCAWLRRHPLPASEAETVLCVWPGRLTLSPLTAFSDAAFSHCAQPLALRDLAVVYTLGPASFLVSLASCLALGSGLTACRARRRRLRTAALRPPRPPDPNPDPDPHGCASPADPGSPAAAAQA
Sequence of NAD(+) hydrolase SARM1 (Homo sapiens) (Q6SZW1 whole entry, looked up): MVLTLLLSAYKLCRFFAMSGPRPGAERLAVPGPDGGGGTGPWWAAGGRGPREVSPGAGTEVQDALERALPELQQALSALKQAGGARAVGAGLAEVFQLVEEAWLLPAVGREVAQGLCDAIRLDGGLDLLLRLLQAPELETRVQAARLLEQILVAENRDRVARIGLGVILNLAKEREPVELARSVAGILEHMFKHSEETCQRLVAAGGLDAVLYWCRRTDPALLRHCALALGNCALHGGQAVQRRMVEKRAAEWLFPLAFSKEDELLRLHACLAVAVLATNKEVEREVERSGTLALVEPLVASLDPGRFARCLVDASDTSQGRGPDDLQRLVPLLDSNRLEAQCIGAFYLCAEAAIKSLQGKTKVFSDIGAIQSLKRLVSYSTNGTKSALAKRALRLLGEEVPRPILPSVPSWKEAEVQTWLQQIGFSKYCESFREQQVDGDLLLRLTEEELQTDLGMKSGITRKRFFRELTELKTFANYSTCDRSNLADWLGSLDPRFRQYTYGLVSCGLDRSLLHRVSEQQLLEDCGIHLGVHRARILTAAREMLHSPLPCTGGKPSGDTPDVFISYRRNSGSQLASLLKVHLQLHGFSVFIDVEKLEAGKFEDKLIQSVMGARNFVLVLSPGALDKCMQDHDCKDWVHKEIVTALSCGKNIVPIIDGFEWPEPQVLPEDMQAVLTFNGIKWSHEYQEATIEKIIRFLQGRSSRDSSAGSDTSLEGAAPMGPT

CC12CCC(=O)C=C1CCC1C2CCC2(C)C(O)CCC12 (stereo unspecified)
inactive: parasite load remaining [1] 38.7% | fluorescence ratio [2] 0.97 | inhibition [3] -3.18% | inhibition [4] -3.53% | fluorescence ratio [5] 1.01 | fold change ([6]; stronger effect = lower value) 0.96 | z-score [7] -0.235 | log fold change Tl+ flux (F380Y) 0.0199 | log fold change Tl+ flux (F380Y/beta1) 0.0232 | log fold change Tl+ flux (F380Y/beta2Delta) 0.032 | log fold change Tl+ flux (F380Y/beta4) -0.0491 | log fold change Tl+ flux [8] -0.042 | log fold change Tl+ flux (R275C) 0.011 | log fold change Tl+ flux (R275C/beta1) 0.00563 | log fold change Tl+ flux (R275C/beta2Delta) 0.059 | log fold change Tl+ flux (R275C/beta4) -0.00525 | log fold change Tl+ flux (R275C/Slo1WT/beta2) -0.0485
9970: cell count [6, 17]
100%: viability [1]
10400: cell count [6, 18]
2.43: fold change [6, 16]

CCN(C(C)=O)c1cccc(-c2ccnc3c(C#N)cnn23)c1
8990: cell count [6, 17]
0.277: z-score [12, 20]
10600: cell count [6, 18]
1.1: normalised cell number ([11]; measured here: epithelial PC-3E GFP cell survival)
1.22: normalised cell number ([11]; measured here: mesenchymal TEM4-18 mCherry cell survival)
1.13: fold change [6, 16]
inactive: parasite load remaining [1] 67.8% | fluorescence ratio [2] 0.96 | inhibition [3] -1.97% | inhibition [4] -3.54% | fluorescence ratio [5] 0.98 | z-score [9] -0.583 | mean signal [10] 228 | red/green cell ratio (normalised) ([11]; actives lie on both sides) 1.11 | fold change ([6]; stronger effect = lower value) 0.85 | z-score [12, 19] 0.804 | remaining NAD [13] 10 nM | z-score [7] 0.945
71%: viability [1]

C[C@]12CC[C@H]3[C@@H](CCC4=CC(=O)CC[C@@H]43)[C@@H]1CC[C@@H]2O
1.32: fold change [6, 16]
inactive: parasite load remaining [1] 113% and 109% | fluorescence ratio [2] 1 | inhibition [3] -4.36% | inhibition [4] -0.87% | fluorescence ratio [5] 0.98 | fold change ([6]; stronger effect = lower value) 0.927 | z-score [12, 19] 0.634 | log fold change Tl+ flux (F380Y) 0.0331 | log fold change Tl+ flux (F380Y/beta1) 0.000378 | log fold change Tl+ flux (F380Y/beta2Delta) 0.0141 | log fold change Tl+ flux (F380Y/beta4) 0.0107 | log fold change Tl+ flux [8] 0.0229 | log fold change Tl+ flux (R275C) -0.0315 | log fold change Tl+ flux (R275C/beta1) 0.00735 | log fold change Tl+ flux (R275C/beta2Delta) -0.0135 | log fold change Tl+ flux (R275C/beta4) -0.0252 | log fold change Tl+ flux (R275C/Slo1WT/beta2) -0.0416
73.7% and 87.5%: viability [1]
8800: cell count [6, 18]
8170: cell count [6, 17]
0.271: z-score [12, 20]

CC[C@@H]1C=CC=CC[C@H](C)[C@@H](O)[C@@H](C)C(=O)[C@H](C)[C@@H](O)[C@H](C)C(=O)[C@H](C)[C@@H](O)[C@H](C)C=CC(=O)O[C@H]2[C@@H](C)[C@@H](CC1)O[C@@]1(CC[C@@H](C)[C@@H](C[C@H](C)O)O1)[C@@H]2C
67.4%: viability [1]
inactive: fluorescence ratio [2] 1.01 | inhibition [3] 4.36% | inhibition [4] 7.6% | fluorescence ratio [5] 0.98 | log fold change Tl+ flux (R275C/beta1) 0.0227 | log fold change Tl+ flux (R275C/beta2Delta) -0.0422 | log fold change Tl+ flux (R275C/beta4) -0.0178 | log fold change Tl+ flux (R275C/Slo1WT/beta2) -0.0132
active: parasite load remaining [1] 1.55% | log fold change Tl+ flux (F380Y) -0.509 | log fold change Tl+ flux (F380Y/beta1) -0.604 | log fold change Tl+ flux (F380Y/beta2Delta) -0.884 | log fold change Tl+ flux (F380Y/beta4) -0.693 | log fold change Tl+ flux [8] -0.117 | log fold change Tl+ flux (R275C) -0.133

NC(=NCc1ccc(Cl)cc1)SCCCc1cnc[nH]1
8670 and 7970: cell count [6, 17]
0.654 and 0.836: fold change [6, 16]
9480 and 8280: cell count [6, 18]
63.6%: viability [1]
inactive: parasite load remaining [1] 42% | fluorescence ratio [2] 0.97 | inhibition [3] -2.84% | inhibition [4] 0.39% | fluorescence ratio [5] 0.97 | z-score [9] -0.336 | mean signal [10] 232 | remaining activity [14] 102% | fold change ([6]; stronger effect = lower value) 0.914 | fold change [6, 21] 0.963 | z-score [7] -1.21 and 0.08

Oc1cc2c(cc1O)[C@H]1c3ccccc3CN[C@@H]1CC2
active: z-score [9] -4.26 | log fold change Tl+ flux (R275C/beta1) 0.0796 | log fold change Tl+ flux (R275C/beta2Delta) 0.137
inactive: period change [15] -0.1 h | parasite load remaining [1] 31.6% | fluorescence ratio [2] 0.94 | inhibition [3] -5.46% | inhibition [4] -4.33% | fluorescence ratio [5] 0.91 | mean signal [10] 249 | remaining activity [14] 97.5% | fold change [6, 21] 0.969 | z-score [7] -1.23 | log fold change Tl+ flux (F380Y) -0.103 | log fold change Tl+ flux (F380Y/beta1) 0.0598 | log fold change Tl+ flux (F380Y/beta2Delta) -0.0567 | log fold change Tl+ flux (F380Y/beta4) -0.0725 | log fold change Tl+ flux [8] 0.0857 | log fold change Tl+ flux (R275C) -0.0506 | log fold change Tl+ flux (R275C/beta4) 0.0776 | log fold change Tl+ flux (R275C/Slo1WT/beta2) 0.0271
9020: cell count [6, 18]
68.7%: viability [1]
0.736: fold change [6, 16]
8740: cell count [6, 17]

Cc1ncc2n1-c1ccc(Cl)cc1C(c1ccccc1F)=NC2
inactive: parasite load remaining [1] 105% | fluorescence ratio [2] 1.04 | inhibition [3] -1.98% | inhibition [4] -3.18% | fluorescence ratio [5] 1.02 | z-score [9] -0.669 | mean signal [10] 220 | fold change ([6]; stronger effect = lower value) 1.08 | z-score [7] 0.59 | log fold change Tl+ flux [8] -0.019 | log fold change Tl+ flux (R275C) -0.0381 | log fold change Tl+ flux (R275C/beta2Delta) -0.00496 | log fold change Tl+ flux (R275C/Slo1WT/beta2) 0.000117
73.5%: viability [1]
1.63: fold change [6, 16]
6400: cell count [6, 18]
active: log fold change Tl+ flux (F380Y) -0.403 | log fold change Tl+ flux (F380Y/beta1) -0.386 | log fold change Tl+ flux (F380Y/beta2Delta) -0.205 | log fold change Tl+ flux (F380Y/beta4) -0.197 | log fold change Tl+ flux (R275C/beta1) -0.128 | log fold change Tl+ flux (R275C/beta4) 0.138
6900: cell count [6, 17]

COc1ccc(CCN)cc1OC
inactive: parasite load remaining [1] 69.1% | fluorescence ratio [2] 0.93 | inhibition [3] -0.22% | inhibition [4] 5.91% | fluorescence ratio [5] 0.92 | z-score [9] -0.441 | mean signal [10] 274 | fold change ([6]; stronger effect = lower value) 1.12 | z-score [12, 19] 0.19 | z-score [7] 0.46 | log fold change Tl+ flux (F380Y) -0.0565 | log fold change Tl+ flux (F380Y/beta1) 0.00413 | log fold change Tl+ flux (F380Y/beta2Delta) -0.0175 | log fold change Tl+ flux (F380Y/beta4) -0.0433 | log fold change Tl+ flux [8] -0.00222 | log fold change Tl+ flux (R275C) -0.00436 | log fold change Tl+ flux (R275C/beta1) -0.0128 | log fold change Tl+ flux (R275C/beta2Delta) -0.00532 | log fold change Tl+ flux (R275C/beta4) -0.0169 | log fold change Tl+ flux (R275C/Slo1WT/beta2) -0.0122
0.0302: z-score [12, 20]
72%: viability [1]
8740: cell count [6, 17]
7830: cell count [6, 18]
0.533: fold change [6, 16]
